Compound activity as filed in PubChem BioAssay.
GRK2 aptamer HTS = human GRK2 inhibition via aptamer displacement. 330,000 tested, 0.59% active. bead flow cytometry, FAM-aptamer displacement from GRK2. inhibition of aptamer binding, % at 10 µM. AID 488847;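 active = inhibition of aptamer binding above 40%, roughly 3 SD of noise, on plates passing a quality check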;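 also: median bead fluorescence of bound FAM aptamer so fluorescent compounds give negative values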
Target sequence (P25098 whole entry, looked up): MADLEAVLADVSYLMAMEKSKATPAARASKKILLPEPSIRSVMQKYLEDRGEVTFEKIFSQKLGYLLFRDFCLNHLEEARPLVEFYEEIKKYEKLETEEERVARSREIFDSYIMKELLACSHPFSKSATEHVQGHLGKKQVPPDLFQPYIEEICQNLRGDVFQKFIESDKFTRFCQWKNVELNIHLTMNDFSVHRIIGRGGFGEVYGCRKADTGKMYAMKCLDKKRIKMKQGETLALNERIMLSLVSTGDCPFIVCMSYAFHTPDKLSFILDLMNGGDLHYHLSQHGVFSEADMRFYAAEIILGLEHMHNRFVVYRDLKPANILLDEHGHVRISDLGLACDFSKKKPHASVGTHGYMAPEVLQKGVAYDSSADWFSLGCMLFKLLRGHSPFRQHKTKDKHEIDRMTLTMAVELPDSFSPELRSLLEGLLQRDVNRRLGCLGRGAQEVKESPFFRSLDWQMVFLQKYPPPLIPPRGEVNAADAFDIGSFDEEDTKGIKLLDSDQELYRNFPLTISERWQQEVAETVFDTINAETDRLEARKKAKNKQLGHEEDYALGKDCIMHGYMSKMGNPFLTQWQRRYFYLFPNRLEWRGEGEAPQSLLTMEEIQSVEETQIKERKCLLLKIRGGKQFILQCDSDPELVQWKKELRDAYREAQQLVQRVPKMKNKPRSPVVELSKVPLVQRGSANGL
NadD block = blocks S. aureus nicotinate mononucleotide adenylyltransferase; purified NadD enzyme, colorimetric absorbance read-out; inhibition, % at 20 µM; 360,000 tested, 0.78% active; AID 602399; in the data active = inhibition above about 26%
Granule exo inh = blocks lytic granule exocytosis | TALL-104 LAMP-1 surface exposure, flow cytometry; cells stimulated with thapsigargin and PMA | inhibition, % at 10 µM | 360,000 tested, 0.66% active | AID 651702;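 active = inhibition above about 55%, limit read from the data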
PP1 counter = blocks human PP1-alpha phosphatase, a PP5 counter-screen | P62136 | 320,000 tested, 0.9% active | inhibition, % at 6.7 µM | purified PP1alpha, OMFP fluorescence;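 active = inhibition above the mean inhibition of all tested compounds plus 3 SD, computed separately for each screening campaign, cut at about 15% in these data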
B2AR ag = human beta-2 adrenergic receptor agonism by FAP; 340,000 tested, 0.43% active; AID 504454; P07550; response, % (no concentration beside the values); Am2.2-beta2AR cells, FAP receptor internalization, flow cytometry;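 active = response above a set limit, near 3 SD of response in nonfluorescent compounds, cut at about 42% in these data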
PP1 confirm = human PP1 phosphatase inhibition, confirmation. shares compounds with PP1 counter. purified PP1alpha, OMFP substrate fluorescence. inhibition, % at 6.7 µM. 1,900 tested, 52% active. AID 2358;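 active = mean PP1 inhibition above a set limit taken from the earlier primary screen, cut at about 15% in these data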
PP5 inh counter = counter-screen for PP1 inhibitors: human PP5 phosphatase inhibition | shares compounds with PP1 counter | purified PP5c, OMFP fluorescence | inhibition, % at 6.7 µM | 1,900 tested, 4% active;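 active = mean PP5 inhibition over triplicate wells above about 9.5% taken from the earlier PP1 screen, limit read from the data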
An asterisk follows results filed as active; . = not tested or not shown. A selection: hits, their analogues and other compounds. The true share with any hit is near 2.9%.

SMILES	GRK2 aptamer HTS	NadD block	Granule exo inh	PP1 counter	B2AR ag	PP1 confirm	PP5 inh counter
O=C(COC(=O)/C=C/c1ccccc1F)Nc1nnc(-c2ccccc2)o1	0	5	-5	21*	0	22*	-1
O=C(CCCN1C(=O)/C(=C\c2ccccc2)SC1=S)Nc1ccc(O)cc1	0	-1	-1	0	1	.	.
O=C(NCCCn1ccnc1)c1ccc(S(=O)(=O)N2CCCCCC2)cc1	0	-4	-1	0	-2	.	.
C=CCOc1cccc(C2C(C(=O)c3ccc(C)o3)=C(O)C(=O)N2c2nccs2)c1 (configuration not stated)	5	22	3	22*	5	15*	-2
Fc1cccc(CSc2ccc3nnc(-c4ccccn4)n3n2)c1	0	9	6	18*	3	1	-5
COc1ccc(NC(=O)Nc2cc(NC(=O)Nc3ccc(OC)cc3)c(C)nc2C)cc1	0	-1	-9	18*	7	21*	-2
COCc1cc(C)nc2sc(C(=O)OC(C)C)c(N)c12	0	4	-13	-4	-5	.	.
Cc1ccc(NC(=O)COc2cccc(/C=C3\SC(=S)N(CCC(=O)O)C3=O)c2)cc1Cl	2	14	-2	39*	9	14	4
COc1cc2c(cc1OC)-c1cc(NCc3ccccn3)nc(=O)n1CC2	5	10	0	20*	-15	21*	0
CC(=O)NCC(=O)OCC(=O)c1ccc(Br)cc1	0	-1	3	2	-2	.	.
COC(=O)c1ccc(C2/C(=C(\O)c3ccc(OC)c(C)c3)C(=O)C(=O)N2c2cc(C)on2)cc1 (configuration not stated)	3	13	-1	19*	-8	16*	-6
O=C(COCc1nc2ccccc2c(=O)[nH]1)NC1CCCC1	1	-6	-4	0	-3	.	.
CN(C)c1ccc(N=Nc2ccc(S(N)(=O)=O)cc2)cc1	0	4	-3	20*	-2	13	-4
NC(=O)CC(NC(=O)Cc1ccc(Br)cc1)c1ccc(N2CCC(Br)CC2)c([N+](=O)[O-])c1 (configuration not stated)	1	-4	-6	27*	-11	16*	-4
COc1ccc(C(C(=O)NCc2ccccc2)N(Cc2ccco2)C(=O)c2snc(C(N)=O)c2N)cc1 (configuration not stated)	0	2	40	2	15	.	.
O=C(NCc1ccccc1)c1nc2c(nnn2Cc2cccc(Cl)c2)c(=O)[nH]1	2	17	0	21*	2	14	-3
CN(C(=O)CN1C(=O)S/C(=C\c2ccccc2)C1=O)C1CCS(=O)(=O)C1 (configuration not stated)	0	-2	-8	2	-1	.	.
COc1cc(/C=C2\SC(=Nc3ccccc3)N(CCc3c[nH]c4ccccc34)C2=O)ccc1OC(C)C(=O)O (configuration not stated)	0	19	0	18*	19	12	0
O=C(NCCc1ccccc1)/C(=C\c1ccc([N+](=O)[O-])cc1)NC(=O)c1ccc(Br)cc1	0	5	-4	18*	-4	22*	-2
Cc1ccc(N2C(=O)C3C4C=CC(CC4)C3C2=O)c([N+](=O)[O-])c1 (configuration not stated)	0	-4	2	-3	-6	.	.
CCc1nc2ccc(C(=O)NCCOc3ccc(OC)cc3)cn2c1N(CC)Cc1ccc(OC)c(OC)c1	.	2	-2	.	.	.	.
C[C@@H]1CCCCO[C@H](CN(C)C(=O)CCC(F)(F)F)[C@@H](C)CN([C@H](C)CO)C(=O)c2cc(NC(=O)c3ccncc3)ccc2O1	.	3	-10	.	.	.	.
Cc1ccc(N=Nc2c(C)[nH]n(C(N)=S)c2=O)cc1	3	6	-1	-2	-4	.	.
Cc1cccc(C)c1NC(=O)CNC(=O)c1ccc(NS(=O)(=O)c2ccc3[nH]c(=O)[nH]c3c2)cc1	2	-3	4	93*	-7	0	-3
Cc1cccc(N(C)C(=O)CCS(=O)(=O)c2cccc3nonc23)c1	4	-2	5	-2	-2	.	.
SMILES	GRK2 aptamer HTS	NadD block	Granule exo inh	PP1 counter	B2AR ag	PP1 confirm	PP5 inh counter
Cc1cc(C(=O)COC(=O)c2ccc[nH]c2=O)c(C)n1-c1ccc(Br)cc1	0	9	-1	18*	-4	8	-6
O=C(C1=C(O)C(=O)N(Cc2ccco2)C1c1cccc(O)c1)c1ccco1 (configuration not stated)	0	5	-2	4	-3	.	.
CCc1ccc([C@@H]2CC=C(C(=O)O)[C@H](c3ccc(Cl)cc3)N2S(=O)(=O)c2ccc(C)cc2)cc1	2	9	3	19*	-1	12	0
Cc1nn(C(C)C(=O)NCCCN(Cc2ccccc2)C(C)C)c(=O)c2c1sc1ccccc12 (configuration not stated)	0	-3	1	12	3	.	.
CCSc1nc2ccccc2n1CC(N)=O	1	-10	-2	-2	10	.	.
O=C(CSc1nc2c([nH]c3ccccc32)c(=O)n1-c1ccccc1)N1CCOCC1	0	3	0	9	2	.	.
CCOC(=O)c1sc(N2C(=O)C(O)=C(C(=O)c3ccc(C)o3)C2c2ccc(OC)c(OC)c2)nc1C (configuration not stated)	14	5	-1	37*	16	35*	5
COC(=O)c1sc(S(=O)(=O)N2CCC(C(=O)O)CC2)c(C(=O)OC)c1C	6	5	-2	-4	-3	.	.
COc1cc([N+](=O)[O-])cc(/C=N/NC(=O)C(C)Nc2cccc(C)c2)c1O (configuration not stated)	3	-1	4	22*	-2	9	-6
Cc1cc(N2C(=O)C(O)=C(C(=O)c3cc4ccccc4o3)C2c2ccc(OC(C)C)cc2)no1 (configuration not stated)	6	16	1	23*	4	34*	-2
